Measurements as given in ChEMBL document CHEMBL3988442, “University of Dundee, Small-Polar-MMV Screening Library” (2021).

These molecules were tested against T1, Aspartate--tRNA(Asp/Asn) ligase (Mycobacterium tuberculosis (strain ATCC 25618 / H37Rv)) (UniProt P9WFW3) (assay: Assay for Asp RNA synthetase-1 from Mycobacterium tuberculosis). Conditions: 30 µM.
T1 sequence (whole entry): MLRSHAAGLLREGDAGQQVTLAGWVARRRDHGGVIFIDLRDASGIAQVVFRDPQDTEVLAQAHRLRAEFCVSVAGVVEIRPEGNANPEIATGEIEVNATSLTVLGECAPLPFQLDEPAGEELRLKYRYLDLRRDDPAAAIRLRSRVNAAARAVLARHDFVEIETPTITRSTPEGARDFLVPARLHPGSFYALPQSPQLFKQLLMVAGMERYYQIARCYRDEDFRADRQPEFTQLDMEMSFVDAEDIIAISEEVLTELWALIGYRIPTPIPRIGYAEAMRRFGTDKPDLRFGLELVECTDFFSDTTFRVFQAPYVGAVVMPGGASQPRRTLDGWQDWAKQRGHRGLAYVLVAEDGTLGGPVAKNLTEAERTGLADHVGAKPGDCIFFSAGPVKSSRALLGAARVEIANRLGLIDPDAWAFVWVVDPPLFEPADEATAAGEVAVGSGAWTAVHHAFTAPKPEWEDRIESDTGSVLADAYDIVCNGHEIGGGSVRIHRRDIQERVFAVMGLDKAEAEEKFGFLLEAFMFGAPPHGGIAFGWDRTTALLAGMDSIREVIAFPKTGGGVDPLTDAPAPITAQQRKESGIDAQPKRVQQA
Type: functional
Parameters: scale not given: in the data most compounds retested in dose-response had high values

Row | SMILES | Percent Effect [%]
1 | O=C(Cc1ccccc1)N1CCC2(CC(=O)N(c3ccsc3)C2)C1 (centres undefined) | -3.62
2 | CCc1noc(C)c1C(=O)N1CCCC1Cn1nc(C)cc1C (centres undefined) | 0.674
3 | O=c1ccc(-c2cccs2)nn1CN1CCN(Cc2ccccc2)CC1 | -1.1
4 | COCCc1noc(CNC2CCc3nc(C(C)C)nn3C2)n1 (centres undefined) | 3.49
5 | CCC(CC)c1cc(CNC(=O)N2CCOC(C)C2)on1 (centres undefined) | -0.437
6 | NS(=O)(=O)c1ccc(NC(=O)CSc2ccc3c(c2)CCC3)cc1 | 3.87
7 | O=C(c1ccn(-c2cccc(F)c2)n1)N1CCCC(n2cccn2)C1 (centres undefined) | -2.68
8 | Cc1ccc(C(=O)N2CCO[C@H]3[C@@H](OCc4ccccn4)CC[C@@H]32)o1 | 6.63
9 | Cc1nc(C)n(CC2CCCN(CC(=O)Nc3c(C)n[nH]c3C)C2)n1 (centres undefined) | -1.34
10 | CN1CCCn2c(nc(CNC(=O)c3ccsc3)cc2=O)C1 | 4.62
11 | O=C(c1cc(C2CC2)[nH]n1)N1CCN(Cc2ccsc2)CC1 | -6.85
12 | COc1cccc(-n2nnc(C(=O)N3CCCC3)c2C)c1 | -2.63
13 | Cc1cc(C)c(CNC(=O)NCC(O)c2cccc(F)c2)c(=O)[nH]1 (centres undefined) | 2.36
14 | COCCOc1ccc(NC(=O)N2CCCC2c2cc(C)no2)cn1 (centres undefined) | -5.36
15 | CN1CCOC(CNCc2coc(-c3cccs3)n2)C1 (centres undefined) | 3.28
16 | CCc1nccc(CN2CCCC(c3nn(C)c(=O)n3CC)C2)n1 (centres undefined) | 1.68
17 | CS(=O)(=O)c1ccc(NC(=O)N2CCc3sccc3C2)cn1 | 5.08
18 | Cc1cccc(-c2ccc3nc(C4CCN(CC5CC5)CC4)nn3c2)c1 | -1.89
19 | Cc1cnn(CC2CN(CC(=O)Nc3sccc3C#N)CCO2)c1 (centres undefined) | -2.83
